# Where “and” joins values, the source holds several entries; their conditions need not be identical. Identical values can stand only once. Some structures have more than one record in an assay (separate samples or runs), and their calls can disagree. Calls of active or inactive are those of the source. No stated cut-off is given here; in the data, active means inhibition score above about 11; inactive means the rest.
# Test: yeast proliferation inhibition, dose response, BY4741, OD595, 24 h (AID 489042)
# Conditions: S. cerevisiae BY4741 growth, stronger effect = higher value
row,Structure (SMILES),inhibition score
1,O=C(Nc1cccc(Cl)c1)Nc1ccc2nccnc2c1,0 (inactive)
2,CC(C)OC(=O)c1ccc2nc3ccccc3nc2c1,10 (inactive)
3,O=C1c2c(O)ccc(O)c2C(=O)c2c(NCCNCCO)ccc(NCCNCCO)c21,0 (inactive)
4,C#CCSc1nnc(-c2ccc([N+](=O)[O-])cc2)o1,0 (inactive)
5,C=CCSc1nnc(-c2ccc([N+](=O)[O-])cc2)o1,10 (inactive)
6,CC(=O)Nc1ccc2nc3ccccc3nc2c1,0 (inactive)
7,COc1ccc2nc3ccccc3nc2c1,10 (inactive) and 21 (active)
8,COc1ccc2cc(C3CC(c4ccco4)=NN3S(=O)(=O)c3ccccc3)c(Cl)nc2c1 (centres undefined),0 (inactive)
9,O=C(/C=C/c1cccs1)NC(=S)NNC(=O)Cc1cccs1,21 (active)
10,CCCCCNC(=O)C(=O)C1C(=O)Nc2ccccc21 (centres undefined),10 (inactive)
11,COc1ccc2c3c(cccc13)N(C)N=C2C,10 (inactive)
12,CCN(CC)c1ccc2nc3ccc(N)cc3[n+](-c3ccccc3)c2c1,0 (inactive)
13,O=C(Nc1ccc2nc3ccccc3nc2c1)c1ccccc1,21 (active)
14,Cc1ccccc1NC(=O)c1cccc2nc3ccccc3nc12,0 (inactive)
15,CC(=O)[C@@]1(O)CCC2C3CC[C@H]4C[C@@H](O)CC[C@]4(C)C3CC[C@@]21C (some centres undefined),0 (inactive)
16,CCn1c2ccccc2c2n[nH]c(=S)nc21,0 (inactive)
17,O=C(Nc1ccc2nc3ccccc3nc2c1)c1ccc(Br)cc1,0 (inactive)
18,CC(C)(C)n1nc(-c2ccc(F)cc2)c2c(N)ncnc21,21 (active)
19,COc1ccc2nc3ccccc3nc2c1N,10 (inactive)
20,CNC(=O)c1cccc2nc3ccccc3nc12,21 (active)
21,N#CC(c1nc2ccccc2nc1N1CCCC1)S(=O)(=O)c1ccccc1 (centres undefined),0 (inactive)
22,CSc1nnc2c3cc(F)ccc3n(C)c2n1,21 (active)
23,O=C(O)c1cnc2ccccc2n1,0 (inactive)
24,Cc1cc(C)cc(NC(=O)CN2CCN(c3ccccn3)CC2)c1,0 (inactive)
25,C=CCOn1c(=O)c(-c2cccs2)[n+]([O-])c2ccccc21,0 (inactive)
26,C/C(=N\Nc1ncnc2sc(C)c(C)c12)c1ccccn1,21 (active)
27,Cc1cc(C)c2[nH]c3nc(SCC(=O)O)nnc3c2c1,0 (inactive)
28,CSc1nnc(-c2ccc([N+](=O)[O-])cc2)o1,0 (inactive)
29,COc1ccc2nc3ccccc3[n+]([O-])c2c1,0 (inactive)
